Results on 4 compounds are retold here after PubChem BioAssay (NCATS).

For assay [1], the system named is Zika virus NS2B-NS3 protease (linked). As to the kind of experiment: 384 well plate NINDS AMC confirmatory qHTS for Zika virus inhibitors (AID 1347163; active means well fitted inhibition curve with a large enough effect; further: potency means the concentration at half of the fitted maximal effect; nearly all actives have a fitted effect of over 50% in size). To be noted: Recombinant NS2B-NS3 protease, Ac-VKTGKR-AMC fluorescence. In a few lines: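 Enzyme (5, 30 or 60 nM final) first met test compounds for ~15 min. The AMC-tagged peptide Ac-VKTGKR-AMC followed at 30 microM. Fluorescence was then recorded at 25 min and scaled against no-enzyme and no-inhibitor wells.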
For orientation: In qHTS, concentration-response curves come from the screen itself.

The subject of assay [2] is Zika virus NS2B-NS3 protease (linked construct). The experiment in a line: 384 well plate NINDS Rhodamine confirmatory qHTS for Zika virus inhibitors (AID 1347164; active means well fitted inhibition curve with a large enough effect; further: potency means the concentration at half of the fitted maximal effect; nearly all actives have a fitted effect of over 65% in size). The note with it: rhodamine-110 peptide substrate fluorescence; series mostly up to 316 µM. In a few lines:
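Cleavage of Ac-LKRR-Rhodamine 110 (10 microM final) by linked protease (final 5, 30 or 60 nM) was followed as fluorescence at 485/538 nm after 25 min, room temperature, dark. Compounds preincubated ~15 min.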

A short description of assay [3]: Tertiary RLuc qRT-PCR qHTS assay for Zika virus inhibitors (AID 1347169; active means well fitted inhibition curve with a large enough effect; further: potency means the concentration at half of the fitted maximal effect; nearly all actives have a fitted effect of over 55% in size). The note with it: infected Vero cells, reporter luminescence, 48-72 h; series mostly up to 45.9 µM. In a few lines:
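Inhibition of ZIKV-RLuc replication in Vero cells, read as Renilla luminescence 1-1.5 hrs after live-cell substrate addition, following 48-72 hrs infection at MOI 1-2 in presence of compound.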

The nature of assay [4]: Primary qHTS for Huh7 cytotoxicity: counterscreen for inhibitors of MERS-S pseudotyped particle cell entry (AID 1479147). To be noted: cell viability read-out; series mostly up to 57.1 µM.
Assay [5] is described as follows: Primary qHTS for Vero E6 cytotoxicity: counterscreen for inhibitors of SARS-S pseudo-typed particle cell entry (AID 1479150). The note with it: cell viability; series mostly up to 57.1 µM.
Assay [6] can be described thus: NCATS anti-infectives library activity on the primary C. elegans qHTS viability assay (AID 1745855). Further: potency means the concentration at half of the fitted maximal effect. To be noted: C. elegans worm area imaging, day 7; series mostly up to 41.8 µM. In a few lines: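 Titration-based screen in worms: eggs hatched overnight in M9, L1 larvae fed TOP10 capsules in S medium with compound, incubated 21 °C for 7 days; fluorescent objects gated by size and intensity at days 0, 3 and 7.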

Assay [7] is described as follows: VSVG counterscreen qHTS to identify inhibitors of SARS-CoV-2 cell entry (AID 1645847). Further: potency means the concentration at half of the fitted maximal effect; nearly all actives have a fitted effect of over 65% in size. To be noted: VSV-G pseudotyped particle entry, luciferase; series mostly up to 57.2 µM. In a few lines:
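Entry of VSV-G pseudotyped particles into human ACE2-expressing HEK293 cells was measured by luciferase luminescence 48 h after infection, with compound added 1 h beforehand.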

Results filed as inconclusive are left out. The source made the active and inactive calls. Unless noted, the call rests on the fitted dose curve.

`CC(C)=CCC[C@]1(C)C=Cc2c(O)c3c(c(CC=C(C)C)c2O1)O[C@]12C(=C[C@@H]4CC1C(C)(C)O[C@@]2(C/C=C(/C)C(=O)O)C4=O)C3=O`: the Potency was 1000 nM (active) in assay [1], 7080 nM (active) in assay [2] and 2940 nM (active) in assay [3].

`COc1ccc(C(C)(C)C)cc1CN[C@H]1C2CCN(CC2)[C@H]1C(c1ccccc1)c1ccccc1`: the result in assay [4] and in assay [5] was inactive.

`CC[C@H]1/C=C\C=C/C[C@@H](C)[C@H](O)[C@@](C)(O)C(=O)[C@@H](C)[C@H](O)[C@@H](C)C(=O)[C@@H](C)[C@H](O)[C@@H](C)/C=C\C(=O)O[C@@H]2[C@H](C)[C@H](CC1)O[C@]1(CC[C@H](C)[C@H](C[C@@H](C)O)O1)[C@H]2C`: in assay [6], the Potency was 5780 nM (active).

As for `C/C(=C\c1csc(C)n1)[C@@H]1C[C@@H]2O[C@@H]2CCC[C@H](C)[C@H](O)[C@@H](C)C(=O)C(C)(C)[C@@H](O)CC(=O)O1`, the Potency in assay [7] is 54.1 nM (active).
